Screening results as filed in PubChem.
D2 ag-1: agonists of human D2 dopamine receptor; AID 485358; hit rate 0.53% among 340,000; HEK293 T-REx D2 cells, calcium flux agonist mode; activation, % at 2 µM;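 active = activation over 3 SD above normal in the single-dose calcium agonist read, cut at about 30% in these data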; also: 0% is about no effect
Target sequence (P14416 whole entry, looked up): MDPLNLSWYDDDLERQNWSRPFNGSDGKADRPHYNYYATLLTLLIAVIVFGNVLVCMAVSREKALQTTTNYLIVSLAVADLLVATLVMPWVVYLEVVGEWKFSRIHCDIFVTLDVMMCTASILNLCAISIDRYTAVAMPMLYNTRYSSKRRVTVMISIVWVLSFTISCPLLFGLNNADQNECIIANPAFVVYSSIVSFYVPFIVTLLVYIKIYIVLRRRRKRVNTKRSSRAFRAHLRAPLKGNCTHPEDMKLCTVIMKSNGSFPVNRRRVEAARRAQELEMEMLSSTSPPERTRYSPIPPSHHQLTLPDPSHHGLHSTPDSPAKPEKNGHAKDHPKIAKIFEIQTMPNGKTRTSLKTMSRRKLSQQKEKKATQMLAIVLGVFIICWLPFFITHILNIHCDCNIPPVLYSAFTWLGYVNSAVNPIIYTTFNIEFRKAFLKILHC
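Tetracycline-induced HEK293 Trex cells with D2 receptor force-coupled to calcium signaling, plated overnight at 30 C and loaded with no-wash calcium dye. Calcium flux read kinetically for 180 s after compound addition; responses flag agonists.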
D2 PAM-1: positively modulates the human D2 dopamine receptor allosterically. HEK293 T-REx D2, calcium flux, EC20 dopamine potentiation. hit rate 0.34% among 340,000. potentiation, % at 10 µM. P14416;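 active = potentiation over 3 SD above the plate norm, cut at about 30% in these data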; also: 0% is about no effect
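Using a no-wash calcium dye in inducible, force-coupled HEK293 Trex cells expressing D2, we tracked fluorescence each second for 180 s after compound, then for 180 s after EC20 dopamine to detect augmented signalling.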
D2 antagonist: D2 dopamine receptor (human) antagonism; P14416; HEK293 TREx D2 cells, calcium flux, dopamine EC80; inhibition, % at 10 µM; hit rate 2% among 340,000; in the data active = inhibition above about 30%; inactive = below that, where a call was filed; also: 0% is about no effect
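In this primary screen, negative modulation is detected by tracking calcium flux after an EC80 dopamine challenge in inducible HEK293 T-REx D2 cells preexposed to test compound for 180 s.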
D2 PAM-2: potentiates the human D2 dopamine receptor allosterically; DiscoveRx D2 beta-arrestin cells, luminescence, 90 min; 100% = 57 uM dopamine signal; potentiation, % (test concentration not listed); hit rate 0.23% among 360,000; in the data active = potentiation above about 50%; inconclusive = mostly about 30% to 49%
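D2 cells co-treated with compound plus 50 nM dopamine (EC20) for 90 min at 37 deg C to detect potentiation. Beta-arrestin recruitment was read as enzyme-fragment luminescence after 1 h at ambient temperature. Full response was set by 57 uM dopamine.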
D2 ag-2: activates the human D2 dopamine receptor. hit rate 0.084% among 360,000. P14416. activation, % (test concentration not listed). DiscoveRx PathHunter D2 beta-arrestin, luminescence, 90 min; 100% = 57 uM dopamine signal. AID 624465; in the data active = activation above about 40%; inconclusive = between about 15% and that limit
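DiscoveRx PathHunter D2 beta-arrestin cells (2,100/well) attached overnight, then compound-stimulated 90 min at 37 C in HBSS/10 mM HEPES/0.1% Tween-20 buffer; beta-galactosidase complementation read by luminescence after 1 h at ambient temperature. Dopamine 57 uM final (EC100) as control.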
The depositor's hits bear a star; ? = inconclusive; / = no result shown. Sampled rows, rich in hits. Any-hit rate of the full collection: about 2.4%.

SMILES | D2 ag-1 | D2 PAM-1 | D2 antagonist | D2 PAM-2 | D2 ag-2
COc1ccccc1CNC(=O)Cc1c(C)c2cc3c(C)coc3c(C)c2oc1=O | -1 | 8 | / | / | /
Cn1c(=O)[nH]c(=O)c2c1nc(CN1CCN(c3ccccc3F)CC1)n2CCCc1ccccc1 | 0 | 32* | -14 | -21 | 1
CN1/C(=C\C=C(/C#N)C(=O)Nc2ccccc2F)C(C)(C)c2ccccc21 | 62* | -5 | 4 | -3 | -4
CC(C)COP(=O)(OCC(C)C)C(O)c1ccccc1F (stereo not drawn) | 0 | -4 | 52* | -2 | -1
Cc1cc(C)cc(N2C(=O)CSC23C(=O)N(CC(=O)NC2CCCCC2)c2ccccc23)c1 (stereo not drawn) | 0 | -1 | / | / | /
CCOc1ccc(-n2c(=O)c3c(C)c(C)sc3n(CC(=O)NCCc3ccccc3)c2=O)cc1 | / | -5 | / | / | /
Cc1ccc(-n2ncc(C(=O)N3CCN(c4cccc(C)c4C)CC3)c2C2CCNCC2)c(C)c1 | 0 | 4 | / | / | /
CCCn1c(N)c(N(CCOC)C(=O)c2ccccc2)c(=O)[nH]c1=O | 1 | -11 | 55* | -1 | -1
CN1CCN(c2nc(C#N)cc(-c3ccccc3)n2)CC1 | 0 | 5 | 22 | -38 | -2
COc1ccc(N(C(C)=O)c2nc3ccccc3[nH]2)cc1 | 1 | 0 | 7 | -4 | -3
Clc1ccc(-c2csc(N/N=C/c3ccc4c(c3)OCO4)n2)cc1 | 0 | 4 | 35* | 6 | 0
CC(C)Cc1ccc(C(C)C(=O)Nc2ccc(O)cc2)cc1 (stereo not drawn) | 19 | -8 | 39* | 3 | 5
Cc1cc(/C=N/n2cnnc2)c(C)n1-c1ccc(C(=O)O)cc1 | -1 | 6 | 3 | -3 | -1
O=S(=O)(Nc1cccc(S(=O)(=O)N2CCOCC2)c1)c1cccs1 | 32* | -11 | 10 | -4 | -2
COc1ccc(Nc2nc(N)nc(CSc3nc(C)cc(C)n3)n2)cc1 | / | 5 | / | 3 | -4
Cc1ccc(CCNC(=O)C2CCN(S(=O)(=O)c3c(C)nn(C)c3C)CC2)cc1 | 0 | -8 | -30 | -4 | -1
CC(=O)OCCNc1cc(N2CCN(C)CC2)c2noc3c2c1C(=O)c1ccccc1-3 | 1 | -1 | 0 | -3 | -2
Cc1noc(-c2ccc(NC(C)c3ccccc3)c([N+](=O)[O-])c2)n1 (stereo not drawn) | 0 | 6 | / | / | /
Oc1cccc(Nc2ncnc3ccccc23)c1 | 0 | 3 | 51* | -10 | -2
CC(C)(C)C1CCc2c(sc3nc(-c4cc5cc(Cl)ccc5oc4=O)[nH]c(=O)c23)C1 (stereo not drawn) | -1 | -4 | / | / | /
CN1C(=O)C(C)(C)c2cc(S(=O)(=O)N3CCCC(C(=O)NCc4ccc(Cl)cc4)C3)ccc21 (stereo not drawn) | 1 | -10 | 3 | -1 | 7
O=C(CCCc1ccccc1)Nc1ccnn1C1CCN(Cc2ccc(Cl)cc2)CC1 | 0 | -23 | 35* | -20 | -1
CCCc1nnc(NC(=O)c2nc(S(=O)(=O)Cc3cccc(C)c3)ncc2Cl)s1 | -1 | 30* | -13 | -26 | -8
COc1ccc(-n2c(=O)c(CCC(=O)N3CCN(c4ccccc4O)CC3)nc3ccccc32)cc1 | / | / | / | 16 | -4
Cc1ccc2c(c1)-c1[nH]c(=S)ncc1CS2 | -1 | 9 | 6 | 60* | -3
SMILES | D2 ag-1 | D2 PAM-1 | D2 antagonist | D2 PAM-2 | D2 ag-2
Cc1cc(=O)nc2c3ccccc3n(C(C)C(=O)Nc3cc(F)ccc3F)n12 (stereo not drawn) | / | / | / | -11 | -2
CCOc1ccc(S(=O)(=O)NC2=NCCCCC2)cc1 | 0 | 71* | -7 | 1 | -2
CCc1nnc(NC(=O)CN2C(=O)/C(=C/c3cc(OC)c(OC)c(OC)c3)SC2=S)s1 | 1 | 31* | -5 | -15 | -5
Cc1ccc2occ(CC(=O)Nc3c(C)cccc3C)c2c1 | -1 | 11 | / | / | /
O=C(/C=C/c1ccccc1Cl)Nc1ccccc1 | -1 | -14 | -7 | -3 | 4
CCN(CC)CCCNC(=O)CN1N=C(c2ccccc2)CCC1=O | / | -9 | / | / | /
Cc1ccc(/C=C/C(=O)N2CC(=O)Nc3ccccc32)o1 | -1 | 33* | -9 | -3 | -1
CCC(=O)Nc1c(-c2ccccc2Cl)c(=O)c2ccccc2n1CC | 1 | -1 | 5 | -3 | -4
CCN1CCSc2ccc(C(=O)NCc3ccc(OC(C)C)cc3)cc21 | 2 | -14 | 60* | -12 | -4
C[C@H](N=C1NS(=O)(=O)c2ccccc21)C(=O)OCc1cc([N+](=O)[O-])cc2c1OCOC2 | 2 | -24 | 45* | -13 | 0
CC(C)N1C(=O)C(O)(c2c[nH]c3ccccc23)c2ccccc21 (stereo not drawn) | -1 | 3 | / | / | /
COc1ccccc1N1CCN(CCCNC(=O)c2nnc(Cc3c(F)cccc3Cl)o2)CC1 | / | -22 | / | / | /
CCOc1ccc(NC(=O)CN(C)Cc2cc(=O)n3c(-c4ccccc4)csc3n2)cc1OCC | 1 | 4 | 41* | -4 | -3
Cc1cc([N+](=O)[O-])ccc1NC(=O)/C=C/c1cccs1 | -1 | -20 | 44* | -27 | -3
CCOCCCNCc1ccc(OCCC(C)C)c(OC)c1 | -1 | -9 | 35* | -8 | -6
CCN=C1S/C(=C\c2ccc(N3CCOCC3)cc2C)C(=O)N1CC | 3 | -7 | -5 | -8 | 1
Cc1cc2nc(-c3ccc4c(c3)CCC4)ccn2n1 | 2 | -1 | -9 | -1 | 0
O=C(Nc1cccc(Cl)c1)c1cc(S(=O)(=O)N2CCOCC2)cs1 | 0 | -14 | 35* | -20 | 1
O=C(Nc1cc(C(F)(F)F)ccc1N1CCOCC1)c1cncc(Br)c1 | 0 | -6 | 31* | -3 | 0
COc1ccccc1C(=O)Nc1ccnn1C1CCN(CCCC2CCCC2)CC1 | 0 | -10 | 31* | -34 | 2
COc1cccc(OC)c1OCCOCCN1CCN(C)CC1 | 2 | -25 | 68* | -23 | 0
Cc1cccc(/C(N)=N/OC(=O)c2ccc3c(c2)OCO3)c1 | 1 | 5 | -9 | 57* | ?
Cc1ccc(SCC(=O)OCC(=O)N(CCC#N)c2ccccc2)cc1 | 0 | 7 | 33* | 5 | -6
COc1ccc(C(=O)N2CCN(Cc3cc(OC)ccc3OC)CC2)cc1 | 0 | -25 | -36 | -3 | 1
